From PubChem BioAssay AID1259318 (Sanford-Burnham Center for Chemical Genomics, 2017)
The whole screen tested about 370,000 compounds, of which about 3,000 (0.81%) were called active.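 Rule for the calls: active = activity above about 14% (limit read from the data; passing the limit was not always enough); inactive = the rest.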 The list comes from a sample in which actives are over-represented; it also holds similar structures and randomly drawn compounds. Where a SMILES comes first, the peptide text is derived from it. Side-chain parts run from the residue outwards. [ ]: non-standard residue; d: D form. The star is where a group is joined. X1 = CCC(C)C(N)C1=NC(C(=O)*)CS1; Orn = NCCC[CH](N)C(=O)O

What follows are compounds tested against Nuclear receptor subfamily 1 group D member 1 (Homo sapiens) (UniProt P20393) (assay: Rev-erbα–DNA interaction modulation – biochemical, FITC-DNA, fluorescence polarization, uHTS, primary screen (AID 1259318;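 note: 0% = DMSO wells with 35 nM protein and 100% = DMSO wells with 750 nM protein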)). Details: Rev-erbα–FITC-DNA binding, 90 min, at 10 µM, hits give high values.
Nuclear receptor subfamily 1 group D member 1 (Homo sapiens), sequence (P20393 whole entry, looked up): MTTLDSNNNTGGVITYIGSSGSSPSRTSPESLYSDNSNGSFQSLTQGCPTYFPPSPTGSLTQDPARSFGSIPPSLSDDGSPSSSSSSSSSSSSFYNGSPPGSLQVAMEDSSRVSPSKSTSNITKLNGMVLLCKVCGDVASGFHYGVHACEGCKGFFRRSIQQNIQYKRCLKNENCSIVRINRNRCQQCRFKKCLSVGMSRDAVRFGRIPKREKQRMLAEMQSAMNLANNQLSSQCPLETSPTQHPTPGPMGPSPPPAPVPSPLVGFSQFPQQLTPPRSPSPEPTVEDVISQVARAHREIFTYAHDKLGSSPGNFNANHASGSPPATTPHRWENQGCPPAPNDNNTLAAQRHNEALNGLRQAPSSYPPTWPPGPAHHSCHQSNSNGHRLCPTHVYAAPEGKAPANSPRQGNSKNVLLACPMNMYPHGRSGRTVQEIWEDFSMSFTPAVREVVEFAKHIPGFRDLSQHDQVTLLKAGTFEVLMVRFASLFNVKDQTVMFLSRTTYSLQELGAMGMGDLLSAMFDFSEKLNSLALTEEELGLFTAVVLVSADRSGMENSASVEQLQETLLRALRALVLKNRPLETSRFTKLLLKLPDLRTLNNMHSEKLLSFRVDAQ

Row | SMILES | activity
1 | Cc1cc(NC(=O)CSc2nc(C(C)C)nc3sc4c(c23)CCC(C)C4)no1 (stereo not given) | 58.2% (active)
2 | CC(=O)C1(C)N(O)C(C)(C)C(c2cccs2)=[N+]1[O-] (stereo not given) | -3.38% (inactive)
3 | Cc1nnc(OCC(=O)NCCC2=CCCCC2)c2ccccc12 | -2.75% (inactive)
4 | Cc1ccc(NS(=O)(=O)c2cc3c(cc2Br)NC(=O)CO3)cc1C | 23.4% (active)
5 | NC(=O)CC(NC(=O)Cc1ccc(Br)cc1)c1ccc(NC2CC3CCC2C3)c([N+](=O)[O-])c1 (stereo not given) | -0.82% (inactive)
6 | O=C(COC(=O)c1cccc(Br)c1)Nc1cccc2c1C(=O)c1ccccc1C2=O | 114% (active)
7 | CC(C)NC(=O)CCCn1c(=S)[nH]c2cc3c(cc2c1=O)OCO3 | -1.56% (inactive)
8 | Cc1ccc(-c2ccc(CN3C(C)C(=O)N(Cc4cn(CCC5OCCCO5)nn4)CCS3(=O)=O)cc2)cc1 (stereo not given) | 1.81% (inactive)
9 | COc1ccccc1NC(=O)c1cc(N2C(=O)C3C4CCC(C4)C3C2=O)ccc1Cl (stereo not given) | -4.24% (inactive)
10 | O=C(Nn1c(SCc2ccc([N+](=O)[O-])cc2)nc2ccccc2c1=O)c1ccc(F)cc1 | 0.27% (inactive)
11 | O=C(CNC(=O)c1ccc(Cl)cc1Cl)NCC(=O)Nc1ccccc1N1CCOCC1 | -3.17% (inactive)
12 | N#Cc1ccc(OCCCN2CCC(C(O)(c3ccccc3)c3ccccc3)CC2)c(F)c1 | 2.99% (inactive)
13 | COc1ccc(C)cc1NC(=O)NCCCCc1ccccc1 | -4.58% (inactive)
14 | COc1cc(OC)c2c(-c3cccc(-c4cccc(N)c4)c3)cc(=O)oc2c1 | -9.12% (inactive)
15 | CCOc1ccc2c(c1)cc(CN(C(=O)CC)C1CCCCC1)c1nnnn12 | -0.47% (inactive)
16 | O=S(=O)(c1ccccc1)N1CCC(c2nc3ccccc3o2)CC1 | -9.25% (inactive)
17 | COC(=O)c1cccc(Cn2ccc3ccc(-c4ccc5ccn(C(=O)c6ccccc6C)c5c4)cc32)c1 | 40% (active)
18 | COC(=O)/C(=C1\Oc2ccc(C(C)(C)C)cc2S1)C(F)(F)F | 2.88% (inactive)
19 | O=C(NCc1ccc2c(c1)OCO2)c1c(O)nc2sccn2c1=O | -1.37% (inactive)
20 | C[C@H]1CCC/C=C/C(=O)c2c(O)cc(O)cc2CC(=O)O1 | -5.09% (inactive)
21 | CC1CCCC(NC(=O)CSc2nccn2C)C1C (stereo not given) | -3.46% (inactive)
22 | CCCNC(=O)CCc1c(C)nc2c(c(C)nn2-c2ccccc2)c1C | -3.83% (inactive)

Row | SMILES | activity
23 | CSc1ccccc1NC(=O)CN(C)CC(=O)Nc1cccc(Br)c1 | -5.77% (inactive)
24 | COc1ccc(CN(C(=O)CSc2nnc(-c3ccc(OC)c(OC)c3)o2)c2ccc(F)cc2)cc1 | 4.8% (inactive)
25 | CCOc1nc(-c2ccc(OC)cc2)ccc1-c1noc(-c2cc(OC)c(OC)c(OC)c2)n1 | 26.3% (active)
26 | COc1cccc(-c2ccc(C#N)c(SCC(=O)NCCc3ccc(Cl)cc3)n2)c1 | 29.2% (active)
27 | CC(C)C(C)NC(=O)COc1nc2ccccc2nc1N(C)C1CCCCC1 (stereo not given) | 62.5% (active)
28 | CCC1(C)OC(=O)N(C)C1=O (stereo not given) | -3.1% (inactive)
29 | CC(=O)C1=C(C)N(Cc2ccccc2)C(=S)NC1c1cccc(Br)c1 (stereo not given) | -3.28% (inactive)
30 | COc1ccc(-c2ccc3nnc(SCC(=O)Nc4ccc(NC(C)=O)cc4)n3n2)cc1 | -7.04% (inactive)
31 | CON(C)S(=O)(=O)c1ccc2c(c1)NC(=O)C1CCCN21 (stereo not given) | -3.22% (inactive)
32 | CC(=O)c1cc2c(cc1NC(=O)Cn1nc(-c3ccc(F)cc3)ccc1=O)OCO2 | 1.35% (inactive)
33 | COc1ccc(C(=O)CSc2nnnn2C)c(OC)c1 | 1.25% (inactive)
34 | Clc1ccc(Cl)c(Oc2ccc(Oc3nc(Cl)ccc3Cl)cc2)n1 | -2% (inactive)
35 | COc1ccc(CNC(=O)CCC(=O)Nc2nnc(C(C)C)s2)cc1 | -2.06% (inactive)
36 | CC(C)C(C)NC(=O)COc1ncnc2ccccc12 (stereo not given) | 1.73% (inactive)
37 | COc1ccc2c(c1)CCC/C2=N\OC(=O)c1ccccc1F | -4.23% (inactive)
38 | CCOC(=O)CSc1nc2ccc(C)cc2n2cnnc12 | 1.03% (inactive)
39 | O=C(CC12CC3CC(CC(C3)C1)C2)NCc1ccco1 | -3.49% (inactive)
40 | CC(C)CCn1c(=O)c2c(nc3n2CCCN3Cc2ccccc2)n(C)c1=O | -1.34% (inactive)
41 | COc1ccccc1NC(=O)C(CC(=O)O)Cc1cc(C)cc(C)c1 (stereo not given) | -2.91% (inactive)
42 | O=C(C1CCN(S(=O)(=O)Cc2ccccc2)CC1)N1CCCc2ccccc21 | -2.58% (inactive)
43 | COC(=O)c1ccc(CN2CCCC(C(=O)Nc3cccc(-n4cnnn4)c3)C2)cc1 (stereo not given) | 1.49% (inactive)
44 | FC(F)(F)c1cccc(Cn2ccc3ccc(-c4ccc5ccn(Cc6ccccc6)c5c4)cc32)c1 | -9.95% (inactive)

Row | SMILES | activity
45 | CC(C(=O)N=Nc1c(O)n(C)c2ccc(Br)cc12)n1cnc2ccccc2c1=O (stereo not given) | 2.88% (inactive)
46 | O=C(O[C@@H]1[C@H](Cc2ccccc2)NS(=O)(=O)[C@H]2C[C@@H]3C=C[C@]12O3)c1ccccc1Br | 4.17% (inactive)
47 | CCNC(=O)CC1C(=O)N(c2ccc(OC)cc2)C(=O)N1CCOC (stereo not given) | -2.32% (inactive)
48 | CCC1CCC2(CC1)NC(=O)N(CC(=O)Nc1ccc(OC)cc1)C2=O (stereo not given) | -2.27% (inactive)
49 | CC1CC2C3CCC4=CC(=O)C=C[C@]4(C)[C@@]3(F)[C@@H](O)C[C@]2(C)[C@@]1(O)C(=O)CO (stereo not given in full) | 0.08% (inactive)
50 | CCSC1=NCCN1S(=O)(=O)c1ccc(F)cc1 | 8.78% (inactive)
51 | Cc1nc(CNc2ncnc3ccc(-c4ccc5c(c4)OCO5)cc23)cs1 | -0.38% (inactive)
52 | Cn1c(=O)n(C)c2cc(/C=N/NC(=O)c3cccc(Br)c3)ccc21 | 49.2% (active)
53 | CCN(CC)C(=O)CC[C@@H]1CC[C@]2(CCCN(S(=O)(=O)C3CCCCC3)C2)O1 | -2.68% (inactive)
54 | CCCc1nc2c(C)cc(-c3nc4ccccc4n3C)cc2n1Cc1ccc(-c2ccccc2C(=O)O)cc1 | 3.42% (inactive)
55 | Cc1ccccc1N1CCN(S(=O)(=O)c2ccc3ccccc3c2)CC1 | 3.07% (inactive)
56 | O=C1NS(=O)(=O)c2ccccc21 | 4.73% (inactive)
57 | COC(=O)c1cnc(Nc2cc(C)ccc2OC)c2ccccc12 | -1.59% (inactive)
58 | COc1ccc(CCNC(=O)CSc2nnc3ccc(-c4ccncc4)nn23)cc1 | 2.33% (inactive)
59 | Cc1cc(Br)ccc1NC(=O)c1sc2ncn(CC(=O)N3CCN(c4ccccn4)CC3)c(=O)c2c1C | 58.2% (active)
60 | COCCSc1nnc(NC(=O)c2cc(OC)c(OC)cc2[N+](=O)[O-])s1 | 7.5% (inactive)
61 | COC(=O)Nc1ccc(S(=O)(=O)N(C)CC(F)(F)C(F)F)cc1 | 3.77% (inactive)
62 | COC(=O)c1ccccc1N=Nc1c(C)[nH][nH]c1=O | 3.84% (inactive)
63 | COc1ccc(O)c(C(=O)c2cnc3c(c2)c(-c2ccc(F)cc2)c(C#N)c(=O)n3C)c1 | -4.88% (inactive)
64 | CN(C)c1ccc(/C=C2\NC(=S)N(Cc3ccccc3)C2=O)cc1 | 40.1% (active)
65 | COc1ccc(CCNC(=O)CSc2nc(-c3ccc(OC)c(OC)c3)ccc2C#N)cc1 | 56% (active)
66 | Cc1ccc2nc(SCc3nnc(-c4ccccc4[N+](=O)[O-])o3)c(C#N)cc2c1 | -0.86% (inactive)

Row | SMILES | activity
67 | O=C(CN1C(=O)/C(=C/c2ccccc2F)Sc2ccccc21)NCc1cccnc1 | -1.22% (inactive)
68 | CCN1/C(=C\c2ccc3ccccc3[n+]2CC)Sc2cc(C)ccc21 | 73.3% (active)
69 | COc1cccc(-n2c(SCC(=O)c3c[nH]c4ccccc34)nc3ccccc3c2=O)c1 | 69.3% (active)
70 | O=C(NCc1ccc(Cl)cc1)c1cc(=O)nc2sc(-c3ccccc3)nn12 | 7.32% (inactive)
71 | COC(=O)[C@]12C[C@H](CC(=O)NCc3ccccc3)C(=O)N(CCC3=CCCCC3)C1=C[C@H](C(C)C)O[C@@H]2C1CC1 | -4.75% (inactive)
72 | Cc1cc2oc(=O)cc(-c3ccccc3)c2c(C)c1-c1ccc(OC(F)(F)F)cc1 | -5.77% (inactive)
73 | O=[N+]([O-])/C=C1\CCCCCN1 | -3.45% (inactive)
74 | COC(=O)c1ccc(N2CCOCC2)c(NC(=O)c2ccc(Br)o2)c1 | -3.88% (inactive)
75 | CC/C(=C(/c1ccccc1)c1ccc(OCC[N+](C)(C)C)cc1)c1ccccc1 | -1.77% (inactive)
76 | CCCCCCSc1ccc(-c2nc3ccc(Cl)cn3c2NCc2ccccc2)cc1 | 24% (active)
77 | O=C(Nn1cnc2ccccc2c1=O)c1ccc(F)cc1Cl | -3.38% (inactive)
78 | CCOc1ccc2nc(Cl)c(C3CC(c4ccccc4)=NN3C(=O)c3cccs3)cc2c1 (stereo not given) | 36% (active)
79 | Cc1sc2ncnc(N3CCC(C(=O)Nc4ccc(F)cc4Cl)CC3)c2c1C | 8.75% (inactive)
80 | Cc1cc(C)c(/C=C2\C(=O)Nc3ccccc32)[nH]1 | 22.7% (active)
81 | CCC(C)C(N)C1=NC(C(=O)NC(CC(C)C)C(=O)NC(CCC(=O)O)C(=O)NC(C(=O)NCCCCC2NC(=O)C(CC(N)=O)NC(=O)C(CC(=O)O)NC(=O)C(Cc3cnc[nH]3)NC(=O)C(Cc3ccccc3)NC(=O)C(C(C)CC)NC(=O)C(CCCN)NC2=O)C(C)CC)CS1 (stereo not drawn) (cyclo(DNK([Ile-Glu-Leu-X1])[Orn]IFH); configuration not given here) | -1.28% (inactive)
82 | CCN(CC)c1ccc2cc(C(N)=O)/c(=N\NC(=O)c3ccncc3)oc2c1 | 35.1% (active)
83 | CC(=O)c1ccc(N2CCN(S(=O)(=O)c3ccc4c(c3)CC(=O)N4C)CC2)cc1 | 1.85% (inactive)
84 | CCOc1cc(-c2cc(-c3ccc(OC)cc3)nc(N)c2C#N)ccc1O | 31.7% (active)
85 | COc1cccc(CNC(=O)[C@H]2CCCN2C(=O)[C@H]2CCCN2C(=O)C2CCCCC2)c1 | 4.65% (inactive)
